In PubChem BioAssay (NCATS):
Inconclusive results are not listed. Active and inactive are the calls of the source. Unless noted, calls come from the whole dose curve; as a rule, active = well fitted curve in the direction sought with a large enough effect; inconclusive = small, poorly fitted or top-dose-only effect, or another doubt; inactive = no such curve, though single readings can be large; an effect the other way counts as inactive or inconclusive.

Legend:
[1] = biological target: Mitogen-activated protein kinase 10 (Mus musculus) (UniProt Q61831); assay: JNK3 AlphaScreen Assay (AID 530; active = well fitted curve in either direction with a large enough effect, not every such curve was filed as active;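 note: kinase came from lysate of stimulated human HepG2 cells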; note: potency is the fitted concentration of half-maximal effect)
Method in brief: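 Phosphorylation of biotinylated GST-cJun(1-79) at Ser73 is measured by AlphaScreen proximity luminescence. Enzyme is JNK3 in HepG2 lysates activated with interleukin-1beta and tumor necrosis factor alpha; ATP is 10 uM final.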

[2] = Cellular Toxicity (caspase-3) Jurkat (AID 655); settings: Jurkat caspase-3 activation, luminescence; caspase-3 activation: at 92.2 µM (top of the series), DMSO = 0%, tamoxifen = 100%;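 note: cells exposed to compound for 16 h at 37 °C before reading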
Method in brief: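 Caspase 3/7 activation is scored as increased luminescence in Jurkat cells cultured with compound for 16 hours in complete medium. AC50 values come from Hill fits of qHTS concentration-response data normalized to DMSO and 100 uM tamoxifen controls.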

[3] = Cellular Toxicity (caspase-3) SHSY5Y (AID 657);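 note: cells exposed to compound for 16 hours at 37 °C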
Method in brief: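 Cells plated and incubated 5 h at 37 °C, dosed over a concentration range, incubated 16 h, then given Caspase-Glo 3/7 reagent for 1 h at room temperature before luminescence reading. Staurosporine (10 uM) defined full stimulation.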

[4] = Cellular Toxicity (caspase-3) BJ (AID 658); settings: Potency: caspase-3 activation;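 note: 0% = DMSO basal and 100% = 10 µM staurosporine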
Method in brief: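 Plated BJ cells (1000/well) rested 5 hr, received compound for 16 hr at 37 °C, then Caspase-Glo 3/7 reagent for 1 hr at room temperature before luminescence reading.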

[5] = Cellular Toxicity (caspase-3) MRC-5 (AID 659);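 note: 0% = DMSO basal and 100% = 10 µM staurosporine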
Method in brief: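 Apoptosis readout in MRC-5 cells: luciferase light generated after caspase 3/7 cleaves a peptide-aminoluciferin substrate, measured post 16 hr compound incubation at 37 °C.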

[6] = Cellular Toxicity (caspase-3) SK-N-SH (AID 661); settings: SK-N-SH caspase-3 activation, qHTS; caspase-3 activation: at 91.7 µM (top of the series), DMSO as zero, staurosporine as full;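 note: 0% = DMSO basal and 100% = 10 µM staurosporine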
Method in brief: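 Caspase 3/7 activation was read by luminogenic substrate cleavage after 16 hour treatment of SK-N-SH cells. Signal was scaled between DMSO and 10 uM staurosporine, and concentration-response data were fitted with the Hill equation for AC50.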

[7] = Cellular Toxicity (caspase-3) H-4-II-E (AID 663); settings: H-4-II-E rat hepatoma; Potency: caspase-3 activation; caspase-3 activation: at 92.2 µM (top of the series), scaled: DMSO 0%, 100 µM tamoxifen 100%
Method in brief: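 Caspase 3/7 activation measured in H-4-II-E cells in complete culture medium after 16 hr treatment at 37 °C, using luciferase-coupled substrate readout; AC50 values come from Hill-equation fits of normalized concentration-response data.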

[8] = Cellular Toxicity (caspase-3) Hek293 (AID 664); settings: HEK293 caspase-3 activation, DMSO = 0%, 100 µM tamoxifen = 100%; at 92.2 µM (top of the series);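 note: cells exposed to compound for 16 h at 37 °C before readout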
Method in brief: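 Concentration-response qHTS: caspase 3/7 activation measured by luminescent aminoluciferin substrate cleavage after 16 h compound exposure of Hek 293 cells. AC50 from Hill equation, with DMSO as basal and 100 uM tamoxifen as 100%.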

[9] = Cellular Toxicity (caspase-3) NIH 3T3 (AID 666);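 note: caspase signal read after 16 h compound exposure; 0% = DMSO basal and 100% = 100 µM tamoxifen stimulation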
Method in brief: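 Caspase-Glo 3/7 luminescence reported caspase activation in 1000 NIH 3T3 cells/well after 16 h compound exposure at 37 C. DMSO set basal and 100 uM tamoxifen set 100% stimulation; concentration-response modeled with the Hill equation for AC50.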

[10] = MultiTox-Fluor Cytotoxicity Assay - LYMP1-001 - Dead Cells (AID 946); note: potency is the fitted concentration of half-maximal effect
Method in brief: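 In this qHTS, 15 uM tetraoctylammonium bromide defined 100% and DMSO defined basal activity. Lymphoblastoid cells (LYMP1-001, 2500 per well) received compound for 16 hr at 37 C before a fluorogenic dead-cell substrate readout at 485/520 nm.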

[11] = Cell Viability - LYMP2-003 (AID 965);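 note: cells exposed to compounds for 24 h before reading; nearly all actives have a fitted effect of over 50% in size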; note: potency is the fitted concentration of half-maximal effect;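 for activity change, negative = cytotoxicity: 0% = DMSO only and full effect = 92 µM tetraoctylammonium bromide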
Method in brief: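 Acute cytotoxicity is scored as a concentration-dependent drop in intracellular ATP, measured by luciferase luminescence in human lymphoblastoid cells treated for 24 hours at 37 C. AC50 values derive from Hill-equation modelling.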

[12] = biological target: Voltage-gated inwardly rectifying potassium channel KCNH2 (Homo sapiens) (UniProt Q12809); assay: qHTS Assay for Small Molecule Inhibitors of the Human hERG Channel Activity (AID 588834);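 note: lower thallium flux fluorescence means stronger hERG block; nearly all actives have a fitted effect of over 50% in size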; note: potency is the fitted concentration of half-maximal effect
Sequence of Voltage-gated inwardly rectifying potassium channel KCNH2 (Homo sapiens) (Q12809 whole entry, looked up): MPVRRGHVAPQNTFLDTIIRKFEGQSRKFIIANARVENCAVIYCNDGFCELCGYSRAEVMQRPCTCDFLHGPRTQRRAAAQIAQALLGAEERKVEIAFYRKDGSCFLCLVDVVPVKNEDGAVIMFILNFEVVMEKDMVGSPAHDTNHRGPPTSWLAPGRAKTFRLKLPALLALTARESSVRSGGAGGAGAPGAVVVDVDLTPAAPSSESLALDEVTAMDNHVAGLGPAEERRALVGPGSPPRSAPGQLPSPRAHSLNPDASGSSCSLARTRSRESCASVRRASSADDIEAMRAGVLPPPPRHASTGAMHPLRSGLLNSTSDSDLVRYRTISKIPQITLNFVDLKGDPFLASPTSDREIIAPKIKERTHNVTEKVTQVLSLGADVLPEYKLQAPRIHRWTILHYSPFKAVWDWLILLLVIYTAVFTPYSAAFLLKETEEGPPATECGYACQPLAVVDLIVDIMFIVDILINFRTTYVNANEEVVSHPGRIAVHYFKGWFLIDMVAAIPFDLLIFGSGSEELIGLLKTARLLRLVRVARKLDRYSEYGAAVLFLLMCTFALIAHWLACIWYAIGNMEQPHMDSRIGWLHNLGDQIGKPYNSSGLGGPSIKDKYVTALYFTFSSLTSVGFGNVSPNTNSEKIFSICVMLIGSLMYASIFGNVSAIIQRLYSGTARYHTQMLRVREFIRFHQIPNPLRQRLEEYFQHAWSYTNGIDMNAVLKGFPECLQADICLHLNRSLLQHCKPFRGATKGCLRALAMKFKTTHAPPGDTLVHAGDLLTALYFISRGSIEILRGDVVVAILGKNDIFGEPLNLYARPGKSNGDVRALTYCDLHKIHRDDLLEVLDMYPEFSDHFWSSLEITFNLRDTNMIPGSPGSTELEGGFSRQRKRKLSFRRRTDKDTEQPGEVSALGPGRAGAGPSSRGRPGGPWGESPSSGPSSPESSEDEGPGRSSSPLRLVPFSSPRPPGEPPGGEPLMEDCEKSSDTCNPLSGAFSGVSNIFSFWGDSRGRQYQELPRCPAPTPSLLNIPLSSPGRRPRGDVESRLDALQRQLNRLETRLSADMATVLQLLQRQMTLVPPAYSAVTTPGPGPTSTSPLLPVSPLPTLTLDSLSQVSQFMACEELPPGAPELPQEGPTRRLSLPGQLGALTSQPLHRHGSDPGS
Method in brief: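 Cells were infected with hERG-BacMam virus for 4 hrs at room temperature, grown overnight, then seeded at 2000/well. After dye loading and roughly 10 min compound treatment, thallium influx was triggered and fluorescence recorded.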

[13] = Cell Viability - Jurkat (AID 426;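 active = dose-dependent loss of cell ATP signal giving a full or clear fitted curve, ranked by lower potency value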;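 note: potency is the fitted concentration of half-maximal effect; cells exposed to compound for 40 hours at 37 °C before ATP read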); settings: qHTS
Method in brief: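 Cytotoxicity taken as drop in cellular ATP (CellTiter-Glo luminescence, 20 min room temperature) after 40 hr, 37C treatment of 5000 Jurkat Clone E6-1 cells per well; concentration-response fitted with Hill equation for AC50.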

[14] = Cell Viability - Hek293 (AID 427;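 active = compounds whose dose-response curve shows a full or clear partial loss of cell viability, called from curve shape rather than a numeric limit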;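 note: potency is the fitted concentration of half-maximal effect; cells exposed to compound for 40 hours at 37 °C before reading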); settings: qHTS
Method in brief: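 AC50 values derive from Hill-modelled concentration-response of ATP-based luminescence, normalized between DMSO-only and 100 uM tamoxifen controls. Cells were exposed in complete culture medium for 40 hr at 37 °C before detection.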

[15] = Cell Viability - HepG2 (AID 433; calls by dose curve;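 note: potency is the fitted concentration of half-maximal effect; potency for ATP loss meaning cytotoxicity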); settings: qHTS
Method in brief: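 Cytotoxicity is scored as loss of intracellular ATP in HepG2 cells exposed to compounds for 40 h. Concentration-response curves, normalized to DMSO and 100 uM tamoxifen, give AC50 values.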

[16] = Cell Viability - NIH 3T3 (AID 541); settings: NIH 3T3 cell viability, qHTS; activity change, negative = cytotoxicity: at 92.2 µM (top of the series); note: nearly all actives have a fitted effect of over 25% in size; note: potency is the fitted concentration of half-maximal effect;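 for activity change, negative = cytotoxicity: plate controls were DMSO alone for no effect and tamoxifen positive control for full effect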
Method in brief: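 Intracellular ATP (CellTiter-Glo luminescence, 20 min at room temperature) measured after 40 hr compound exposure at 37 °C of 1000 NIH 3T3 mouse fibroblasts/well in complete medium; AC50 derived by Hill-equation modelling of qHTS concentration-response curves.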

[17] = Cell Viability - H-4-II-E (AID 543); note: nearly all actives have a fitted effect of over 35% in size; note: potency is the fitted concentration of half-maximal effect
Method in brief: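 CellTiter-Glo luminescence (intracellular ATP) measured after 40 h compound exposure at 37 °C in H-4-II-E rat hepatoma cells seeded at 1500/well. Values are AC50s fitted with the standard Hill equation.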

[18] = Cell Viability - LYMP1-003 - Assay at 24 hr (AID 963); note: potency is the fitted concentration of half-maximal effect
Method in brief: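 Concentration-response qHTS: ATP loss measured by CellTiter-Glo luminescence after 24 h compound exposure at 37 C. Cells were LYMP1-003 human lymphoblastoid, 2500 per well. AC50 derived via standard Hill equation modeling.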

[19] = Cell Viability - LYMP2-007 (AID 979);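 note: cells exposed to compound for 24 h before reading; nearly all actives have a fitted effect of over 60% in size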; note: potency is the fitted concentration of half-maximal effect;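 for activity change, negative = cytotoxicity: 0% = DMSO only and the negative end = 92 µM tetraoctylammonium bromide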
Method in brief: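 AC50 values come from Hill-equation fits of luminescent intracellular ATP (CellTiter-Glo, 30 min, room temperature) following 24 h compound exposure at 37 C. Cells: LYMP2-007 lymphoblastoid line, 2500 per well, in complete culture medium.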

[20] = Cell Viability - LYMP1-002 - Assay at 24 hr (AID 993); note: % is set by controls: 0 for no effect and ±100 for the full control effect
Method in brief: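 qHTS cytotoxicity at 24 h: CellTiter-Glo ATP luminescence in lymphoblastoid line LYMP1-002 incubated with compound at 37 °C. Concentration-response modeled with the Hill equation for AC50; tetraoctylammonium bromide served as positive control.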

Cc1ccc(S(=O)(=O)Oc2ccc(N=Nc3ccc(-c4ccc(N=Nc5c(O)ccc6cc(S(=O)(=O)O)cc(S(=O)(=O)O)c56)c(C)c4)cc3C)cc2)cc1
active: Potency [1] 0.2 µM
inactive: Potency [2] | Potency [3] | Potency [4] | outcome [5] | caspase-3 activation [6] -0.915% | caspase-3 activation [7] -0.204% | caspase-3 activation [8] -1.72% | Potency [9] | Potency [10] | Potency [11] | Potency [12]

O=[N+]([O-])c1cc([N+](=O)[O-])c2ccc(S(=O)(=O)O)cc2c1O
inactive: Potency [13] > 92 µM | Potency [14] > 92 µM | Potency [15] > 92 µM | Potency [16] | Potency [17] | Potency [2] | Potency [3] | Potency [4] | outcome [5] | caspase-3 activation [6] -1.51% | caspase-3 activation [7] 0.036% | caspase-3 activation [8] 1.41% | Potency [9] | Potency [10] | Potency [18] | Potency [11] | Potency [19] | Potency [20]

C=C(C)c1ccccc1
inactive: Potency [13] > 92 µM | Potency [14] > 92 µM | Potency [15] > 92 µM | Potency [16] | Potency [17] | Potency [2] | Potency [3] | Potency [4] | outcome [5] | caspase-3 activation [6] 0.438% | caspase-3 activation [7] 1.07% | caspase-3 activation [8] 0.697% | Potency [9] | Potency [10] | Potency [18] | Potency [11] | Potency [19] | Potency [20] | Potency [12]

O=C=Nc1ccc(Cc2ccc(N=C=O)cc2)cc1
inactive: Potency [13] > 92 µM | Potency [14] > 92 µM | Potency [15] > 92 µM | Potency [16] | Potency [17] | Potency [2] | Potency [3] | Potency [4] | outcome [5] | caspase-3 activation [6] 0.0206% | caspase-3 activation [7] 1.23% | caspase-3 activation [8] -1.82% | Potency [9] | Potency [10] | Potency [18] | Potency [11] | Potency [19] | Potency [20]

C=CC(=O)OCCOCCOC(=O)C=C
inactive: Potency [1] | outcome [5] | caspase-3 activation [8] 5.92% | Potency [9] | Potency [12]
active: Potency [13] 7.5 µM | Potency [14] 27 µM | Potency [16] 3.16 µM | Potency [17] 20 µM | Potency [10] 50.1 µM | Potency [18] 31.6 µM | Potency [11] 12.6 µM | Potency [19] 25.1 µM

CO[C@H]1/C=C/O[C@@]2(C)Oc3c(C)c(O)c4c(O)c(c5c(c4c3C2=O)NC2(CCN(CC(C)C)CC2)N=5)=NC(=O)/C(C)=C\C=C\[C@H](C)[C@H](O)[C@@H](C)[C@@H](O)[C@@H](C)[C@H](OC(C)=O)[C@@H]1C
active: Potency [16] 20 µM
inactive: Potency [15] > 92 µM | Potency [2] | Potency [3] | Potency [4] | outcome [5] | caspase-3 activation [6] 5.74% | caspase-3 activation [7] 2.28% | caspase-3 activation [8] -2.49% | Potency [9] | Potency [18] | Potency [11] | Potency [19] | Potency [20] | Potency [12]

Nc1ccc2cc3ccccc3cc2c1
active: Potency [12] 5.01 µM
inactive: Potency [13] > 92 µM | Potency [14] > 92 µM | Potency [15] > 92 µM | Potency [16] | Potency [17] | Potency [2] | Potency [3] | Potency [4] | outcome [5] | caspase-3 activation [6] -1.26% | caspase-3 activation [7] -0.822% | caspase-3 activation [8] -0.457% | Potency [9] | Potency [10] | Potency [18] | Potency [11] | Potency [19] | Potency [20]
